In PubChem BioAssay one finds composite z-score and z-score data, which are given here for eleven compounds.

The nature of assay [1]: small molecules captured by biotinylated probe aFSTL3 – biochemical, small-molecule microarray, fluorescence 635/667, stem cell growth factor project, primary screen (AID 1064).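 Also: measures binding of the biotinylated anti-FSTL3 antibody to printed compounds.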 Conditions: higher = more signal.
The nature of assay [2]: binders from COS7 lysate, DM2A8 probe, primary screen, torsin A project, cell lysate, small-molecule microarray, fluorescence 635/667 (AID 1065). The following applies: higher = more signal, COS7 lysate expressing mutant human TOR1A.
Assay [3] in a line: small molecules captured by biotinylated probe aFGF2 – biochemical, small-molecule microarray, fluorescence 635/667, stem cell growth factor project, primary screen (AID 1067).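 Also: measures binding of biotinylated aFGF2 protein to printed compounds on slides; z-score merges feature fluorescence and signal-to-noise across triplicate slides.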 The following applies: higher = more signal.
The nature of assay [4]: small molecules captured by biotinylated probe aFGF10 – biochemical, small-molecule microarray, fluorescence 635/667, stem cell growth factor project, primary screen (AID 1071).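 Also: score merges 667 nm spot intensity and signal to noise from triplicate slides.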 The following applies: higher = more signal.
Assay [5] addresses Neurogenic locus notch homolog protein 2 (Homo sapiens) (UniProt Q04721). Kind of assay: small molecules binding Notch2 protein – biochemical, small-molecule microarray, 635 nm fluorescence, stem cell growth factors, primary screen (AID 1073). The following applies: higher = more signal.
Assay [6] concerns the target Pro-neuregulin-1, membrane-bound isoform (Homo sapiens) (UniProt Q02297). Kind of assay: small molecules binding neuregulin-1 protein – biochemical, small-molecule microarray, fluorescence 635/667, psychiatric disease protein project, primary screen (AID 1075).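 Also: score combines 667 nm spot fluorescence with signal to noise.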 Conditions: NRG1 binding, 635 nm fluorescence, higher = more signal.
Assay [7] concerns Neuregulin-1 EGF-like domain. Kind of assay: small molecules binding NRG1 EGF domain – biochemical, small-molecule microarray, 635 nm fluorescence, primary screen (AID 1081).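 Also: binding of the protein to compounds printed on small-molecule microarray slides.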 The following applies: higher = more signal.
Assay [8] is described as follows: FRG1 expression reporter modulators in myotubes – cell-based, C2C12 myotubes, firefly/Renilla luciferase, luminescence, FRG1 inhibition for FSHD, primary screen (AID 1084). The following applies: FRG1 promoter luciferase, higher = more signal, called active from +8 up or from −8 down.
Assay [9] in a line: small molecules captured by biotinylated probe aFST – biochemical, small-molecule microarray, fluorescence 635/667, stem cell growth factor project, primary screen (AID 1086).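 Also: score merges 667 nm fluorescence with signal-to-noise of each printed compound spot.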 Conditions: higher = more signal.
A short description of assay [10]: binders of probe aHhip on microarray, primary screen, stem cell growth factor project, biochemical, small-molecule microarray, fluorescence 635/667 (AID 1087).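 Also: score merges spot fluorescence at 667nm with spot signal to noise ratio.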 Conditions: higher = more signal.

Each structure is given as a SMILES string. Activity calls are given as the source filed them.

Sequence of Pro-neuregulin-1, membrane-bound isoform (Homo sapiens) (Q02297 whole entry, looked up, the tested form may be a part, canonical isoform): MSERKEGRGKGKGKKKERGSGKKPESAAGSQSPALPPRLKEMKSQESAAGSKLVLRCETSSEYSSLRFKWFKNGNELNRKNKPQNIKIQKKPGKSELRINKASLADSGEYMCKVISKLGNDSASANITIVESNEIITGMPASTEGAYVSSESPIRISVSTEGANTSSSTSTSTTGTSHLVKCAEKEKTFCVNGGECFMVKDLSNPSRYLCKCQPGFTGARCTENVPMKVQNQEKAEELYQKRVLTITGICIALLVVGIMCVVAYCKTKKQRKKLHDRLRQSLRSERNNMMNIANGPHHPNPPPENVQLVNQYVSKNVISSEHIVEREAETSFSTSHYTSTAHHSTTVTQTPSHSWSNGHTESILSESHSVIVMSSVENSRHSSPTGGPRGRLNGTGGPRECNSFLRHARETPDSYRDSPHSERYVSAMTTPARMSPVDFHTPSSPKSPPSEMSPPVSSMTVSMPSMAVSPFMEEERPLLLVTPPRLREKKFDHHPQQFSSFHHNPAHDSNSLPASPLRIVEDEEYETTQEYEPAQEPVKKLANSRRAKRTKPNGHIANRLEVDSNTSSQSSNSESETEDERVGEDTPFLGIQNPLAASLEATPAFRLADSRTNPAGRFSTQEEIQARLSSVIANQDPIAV
Sequence of Neurogenic locus notch homolog protein 2 (Homo sapiens) (Q04721 whole entry, looked up, canonical isoform): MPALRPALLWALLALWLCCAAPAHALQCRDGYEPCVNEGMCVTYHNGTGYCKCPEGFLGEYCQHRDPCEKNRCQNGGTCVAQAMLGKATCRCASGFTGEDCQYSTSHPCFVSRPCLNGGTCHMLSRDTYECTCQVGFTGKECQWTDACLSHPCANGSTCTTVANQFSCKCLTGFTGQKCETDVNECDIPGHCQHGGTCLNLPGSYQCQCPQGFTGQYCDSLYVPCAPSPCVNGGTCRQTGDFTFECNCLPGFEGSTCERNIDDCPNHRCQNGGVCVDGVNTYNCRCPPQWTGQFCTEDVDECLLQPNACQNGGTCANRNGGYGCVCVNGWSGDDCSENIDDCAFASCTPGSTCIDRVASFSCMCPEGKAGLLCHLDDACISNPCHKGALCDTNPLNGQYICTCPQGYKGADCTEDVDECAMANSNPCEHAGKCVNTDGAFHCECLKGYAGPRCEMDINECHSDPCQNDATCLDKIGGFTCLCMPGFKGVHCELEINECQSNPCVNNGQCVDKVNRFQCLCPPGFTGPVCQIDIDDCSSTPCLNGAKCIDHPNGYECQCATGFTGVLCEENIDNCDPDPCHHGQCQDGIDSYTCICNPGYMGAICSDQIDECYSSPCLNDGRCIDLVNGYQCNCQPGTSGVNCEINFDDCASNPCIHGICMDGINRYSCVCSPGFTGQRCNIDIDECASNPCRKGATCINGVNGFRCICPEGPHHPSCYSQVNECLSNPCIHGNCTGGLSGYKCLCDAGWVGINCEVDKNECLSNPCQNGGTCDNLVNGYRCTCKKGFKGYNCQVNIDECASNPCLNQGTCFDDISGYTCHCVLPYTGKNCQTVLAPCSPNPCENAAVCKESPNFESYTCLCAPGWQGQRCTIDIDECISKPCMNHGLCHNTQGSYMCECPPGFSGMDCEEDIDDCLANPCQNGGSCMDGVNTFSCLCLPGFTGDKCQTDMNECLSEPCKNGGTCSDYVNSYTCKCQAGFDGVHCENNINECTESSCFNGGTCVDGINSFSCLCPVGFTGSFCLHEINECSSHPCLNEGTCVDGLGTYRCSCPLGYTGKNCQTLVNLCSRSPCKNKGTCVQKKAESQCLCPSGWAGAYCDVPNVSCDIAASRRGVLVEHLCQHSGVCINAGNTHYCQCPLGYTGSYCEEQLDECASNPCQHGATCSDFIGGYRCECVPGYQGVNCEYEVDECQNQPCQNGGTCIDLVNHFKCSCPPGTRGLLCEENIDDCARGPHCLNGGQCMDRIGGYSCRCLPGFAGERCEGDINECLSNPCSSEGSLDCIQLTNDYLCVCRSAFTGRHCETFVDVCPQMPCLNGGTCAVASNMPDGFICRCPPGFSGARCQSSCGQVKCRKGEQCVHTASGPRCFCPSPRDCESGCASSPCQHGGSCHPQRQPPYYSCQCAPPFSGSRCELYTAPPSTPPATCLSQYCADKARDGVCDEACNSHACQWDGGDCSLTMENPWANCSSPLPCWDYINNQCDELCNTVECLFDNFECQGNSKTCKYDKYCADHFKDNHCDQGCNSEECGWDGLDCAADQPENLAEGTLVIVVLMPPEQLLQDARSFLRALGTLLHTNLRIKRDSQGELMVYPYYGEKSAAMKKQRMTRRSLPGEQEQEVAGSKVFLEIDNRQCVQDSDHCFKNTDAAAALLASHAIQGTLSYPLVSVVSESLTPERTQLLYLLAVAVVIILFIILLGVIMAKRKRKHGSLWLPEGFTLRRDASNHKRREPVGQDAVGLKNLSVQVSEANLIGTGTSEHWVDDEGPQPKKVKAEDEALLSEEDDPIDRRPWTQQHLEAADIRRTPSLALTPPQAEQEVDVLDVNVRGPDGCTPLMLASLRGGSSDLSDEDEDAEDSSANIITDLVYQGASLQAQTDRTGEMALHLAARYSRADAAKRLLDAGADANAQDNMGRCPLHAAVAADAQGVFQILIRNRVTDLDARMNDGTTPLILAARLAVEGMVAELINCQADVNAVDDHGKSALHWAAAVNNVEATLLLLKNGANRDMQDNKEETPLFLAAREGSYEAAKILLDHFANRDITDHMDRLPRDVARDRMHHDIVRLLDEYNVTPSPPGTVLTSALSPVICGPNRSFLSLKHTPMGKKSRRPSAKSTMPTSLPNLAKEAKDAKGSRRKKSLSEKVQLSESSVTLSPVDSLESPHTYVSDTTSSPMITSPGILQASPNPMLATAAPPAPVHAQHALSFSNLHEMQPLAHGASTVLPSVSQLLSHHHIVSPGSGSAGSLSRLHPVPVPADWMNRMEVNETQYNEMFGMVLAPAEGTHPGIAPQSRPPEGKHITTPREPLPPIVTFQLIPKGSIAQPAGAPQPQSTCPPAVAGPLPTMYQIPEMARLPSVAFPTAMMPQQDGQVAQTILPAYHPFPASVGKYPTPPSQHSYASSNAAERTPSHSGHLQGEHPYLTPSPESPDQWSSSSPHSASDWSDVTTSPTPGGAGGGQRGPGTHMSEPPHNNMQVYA

Consider `COc1ccc([Si](C)(C)[C@@H]2[C@@H](CC(=O)N(CCO)Cc3ccccc3)O[C@]3(C(=O)N(Cc4cccc(N5CCCCC5=O)c4)c4ccccc43)[C@H]2C)cc1`, for which the composite z-score in assay [1] is 0.0001; in [2], 0.585; in assay [3], -0.0019; in assay [4] it was 0.212; in [5], 0.185; in assay [6], 1.72. For the same compound, the composite z-score in [7] was 1.23; in [9], 0.222; in assay [10], -0.181. Further, the z-score in assay [8] is 0.306 (inactive).
Turning to `COc1ccc([Si](C)(C)[C@@H]2[C@@H](CCO)O[C@]3(C(=O)N(Cc4cccc(NC(=O)[C@H](C)O)c4)c4ccccc43)[C@H]2C)cc1`, the composite z-score in assay [1] was -0.328; in assay [2] it was 0.263; in [3], -0.053; in [4] it was 1.23; in [5] it was 0.487; in [6], 1.07. In addition, the composite z-score was 1.14 in assay [7], 0.146 in assay [9] and -0.249 in assay [10]. For the same compound, the z-score in [8] was -3.53 (inactive).
For `CC1CC/C=C\[C@H]2OC34C=CCN(Cc5ccccc5)C(=O)[C@H]3N(C(CO)C(C)C)C(=O)[C@@H]4C2C(=O)O1` (stereo not given in full), the composite z-score is 0.342 in [1]; -0.153 in [2]; -0.049 in assay [3]; -0.0095 in assay [4]; -0.68 in assay [5]; 0.491 in assay [6]. The composite z-score in assay [7] is 1.39; in assay [9], -0.368; in assay [10], -0.0169. Also, the z-score in [8] was 1.32 (inactive).
As for `Cn1cccc1C(O)C1C=CC2C(=O)N(c3ccccc3)C(=O)C2N1Nc1ccccc1` (stereo not given), the composite z-score was -0.236 in assay [1]; 0.401 in assay [2]; 0.137 in assay [3]; 0.925 in assay [4]; 1.71 in assay [5]; 1.91 in assay [6]. Moreover, the composite z-score in assay [7] was 1.17; in [9], 0.706; in assay [10], -0.136. In addition, the z-score in assay [8] is 0.687 (inactive).
On to `C=C[C@H]1C(C(=O)OCC)=CC[C@@H](c2ccccc2)N1S(=O)(=O)c1ccc(C)cc1`, for which the composite z-score in [1] was 0.131; in [2], 0.431; in assay [3], 0.16; in assay [4] it was 0.693; in assay [5] it was 1.25; in assay [6], 1.04. Further, the values for the composite z-score in assay [7], in assay [9] and in [10] were 0.779, 0.992 and -0.266, respectively. In addition, in assay [8], the z-score is -3.11 (inactive).
For the compound `CN(C)C(=O)[C@]1(CCC(=O)OC(C)(C)C)N=C(c2ccc(OCCCO)cc2)O[C@@H]1c1ccccc1CN=[N+]=[N-]`, the composite z-score in assay [1] came out at 0.292; in [2], 1.28; in assay [3] it was 0.485; in assay [4], 0.488; in [5], 0.934; in assay [6] it was 1.89. Also, the composite z-score in assay [7] is 1.15; in assay [9], 1.34; in assay [10] it was -0.476. Besides, in assay [8], the z-score is 3.58 (inactive).
As for `CCCC#C[Si](O[C@H](CC)c1cn([C@H](C)c2ccccc2)nn1)(C(C)C)C(C)C`, the composite z-score in assay [1] was -0.4; in assay [2] it was 1.31; in assay [3] it was -0.0407; in assay [4] it was 0.468; in [5] it was 0.97; in [6], 0.0607. The composite z-score is 0.181 in assay [7], 0.593 in assay [9] and -0.407 in assay [10]. Besides, the z-score in assay [8] was 0.337 (inactive).
As for `O=C1OCCC=C[C@H]2OC34C=CCN(Cn5nnc6ccccc65)C(=O)[C@H]3N(CCCO)C(=O)[C@@H]4C12` (stereo not given in full), the composite z-score in assay [1] was 0.32; in assay [2], -0.173; in [3] it was -0.116; in [4], -0.169; in assay [5], -1.3; in assay [6], -0.763. Also, the values for the composite z-score in assay [7], in [9] and in [10] were 0.437, -0.601 and -0.236, respectively. In addition, the z-score in assay [8] was 0.0397 (inactive).
Regarding `C=C(COC)/C(=C/C[C@H](OC(=O)c1ccncc1)c1ccc(CO)o1)c1cnc2ccccc2c1`, the composite z-score in assay [1] was 0.138; in [2], 0.47; in assay [3], -0.124; in assay [4], 0.741; in assay [5] it was 1.21; in [6], 0.98. Also, the figures for the composite z-score in [7], in assay [9] and in [10] were 1.14, -0.0236 and -0.113, respectively. Further, the z-score in assay [8] was 1.29 (inactive).
With `Cc1cc(C)c(C(O)C2C=CC3C(=O)N(c4ccccc4)C(=O)C3N2Nc2ccccc2F)c(C)c1` (stereo not given), the composite z-score is -0.0327 in assay [1]; -0.437 in [2]; -0.01 in assay [3]; -0.0495 in assay [4]; 0.565 in assay [5]; 1.07 in [6]. Further, the composite z-score in assay [7] was found to be 1.09; in [9], 0.439; in [10], 0.0854. The z-score in assay [8] was 0.717 (inactive).
On to `COc1ccc(C#Cc2ccc3c(c2)[C@]2(C(=O)N3)[C@H](C(=O)O)[C@H]3C(=O)O[C@H](c4ccccc4)[C@H](c4ccccc4)N3[C@@H]2c2ccc(O)cc2)cc1`, for which the composite z-score is 0.499 in [1]; 0.928 in assay [2]; -0.0557 in [3]; 0.221 in assay [4]; -0.0571 in assay [5]; 0.418 in assay [6]. The values for the composite z-score in assay [7], in assay [9] and in assay [10] were 1.28, 0.105 and -0.134, respectively. The z-score in [8] was 0.247 (inactive).
